# Measurements reported in publication PMC4336329 (PLoS ONE, 2015).
# The campaign covered roughly 310,000 compounds. About 14,000 (4.5%) showed an effect of 50% or more. The effect is printed as a negative number. This is one part of a sample in which strong results are shown more often than they occur.
# Biological target: human ether-à-go-go-related gene (hERG) potassium channel (human, UniProt Q12809)
# Assay: primary screen, population patch clamp on CHO cells stably expressing hERG; higher = less effect of the substance
# Method: Briefly, Chinese hamster ovary (CHO) cells stably expressing the hERG channel were dislodged from tissue culture flasks and dispensed into PPC plates. […] During the recording, background leak currents were estimated by a 100 ms step to -80 mV from an initial holding potential of -70 mV and subtracted from the subsequent current measurement. The campaign was conducted in two phases using slight differences in recording protocol. In the first phase, the initial voltage pulse used a 100 ms step to -30 mV from a holding potential of -70 mV, a 2 s conditioning step to +25 mV, and a 2 s test step to -30 mV. During the second phase of the screen, the potential during the conditioning step was raised to +45 mV. In both phases of the campaign, a secondary voltage pulse was applied using the same parameters as the second phase initial pulse. The initial and secondary pulses were applied in the absence of compound, and upon application of 1 μM and 10 μM test concentrations. […]
# 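Further: peak tail current of the secondary pulse compared with the same well before compound.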
# Chain of human ether-à-go-go-related gene (hERG) potassium channel (Q12809 whole entry, looked up): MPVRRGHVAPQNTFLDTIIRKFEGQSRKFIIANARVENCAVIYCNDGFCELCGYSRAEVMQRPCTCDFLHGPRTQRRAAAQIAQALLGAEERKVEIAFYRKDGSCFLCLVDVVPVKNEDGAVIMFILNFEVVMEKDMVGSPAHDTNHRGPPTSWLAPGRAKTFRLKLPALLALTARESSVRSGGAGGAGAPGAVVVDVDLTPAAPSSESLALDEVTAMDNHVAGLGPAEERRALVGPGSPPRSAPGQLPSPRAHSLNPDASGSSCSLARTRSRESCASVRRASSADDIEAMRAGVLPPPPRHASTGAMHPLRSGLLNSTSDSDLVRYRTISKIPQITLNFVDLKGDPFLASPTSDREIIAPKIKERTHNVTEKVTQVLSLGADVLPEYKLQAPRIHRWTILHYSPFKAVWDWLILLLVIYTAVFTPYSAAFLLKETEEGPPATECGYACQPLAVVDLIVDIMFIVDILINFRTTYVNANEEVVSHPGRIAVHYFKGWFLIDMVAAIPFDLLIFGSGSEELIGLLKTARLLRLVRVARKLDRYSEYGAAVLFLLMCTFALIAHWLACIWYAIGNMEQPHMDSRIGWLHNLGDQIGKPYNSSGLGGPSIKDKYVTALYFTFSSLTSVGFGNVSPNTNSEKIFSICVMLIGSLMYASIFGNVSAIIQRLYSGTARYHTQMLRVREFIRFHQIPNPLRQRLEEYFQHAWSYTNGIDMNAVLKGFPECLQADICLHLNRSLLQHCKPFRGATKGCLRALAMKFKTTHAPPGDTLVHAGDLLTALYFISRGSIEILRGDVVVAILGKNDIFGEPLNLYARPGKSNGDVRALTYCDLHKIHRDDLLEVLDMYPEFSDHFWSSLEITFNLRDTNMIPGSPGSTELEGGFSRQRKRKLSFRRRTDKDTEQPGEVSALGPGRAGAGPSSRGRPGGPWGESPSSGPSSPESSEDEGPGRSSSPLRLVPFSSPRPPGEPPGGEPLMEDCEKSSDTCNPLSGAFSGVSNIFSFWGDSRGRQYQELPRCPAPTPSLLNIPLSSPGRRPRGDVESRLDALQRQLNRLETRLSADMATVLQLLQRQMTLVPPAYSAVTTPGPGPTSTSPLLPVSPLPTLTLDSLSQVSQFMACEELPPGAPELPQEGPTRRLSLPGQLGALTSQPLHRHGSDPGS
row,Compound,"hERG current change (%, negative = inhibition) at 10uM [%]"
1,COc1cccc(N2CCN(C(=O)CN(C)S(=O)(=O)c3ccc4c(c3)c(=O)n(C)c(=O)n4C)CC2)c1,-10.8
2,O=C(NCc1ccccc1)/C(=C\c1ccccc1)NC(=O)c1ccco1,-21.7
3,Nc1ccccc1C(=O)NCCCN1CCOCC1,15.6
4,COC(=O)Nc1ncc(CN2C(=O)c3ccccc3C2=O)s1,-23
5,CC(C)[C@@H]1NC(=O)c2cc([N+](=O)[O-])cc(I)c2OCC[C@@H](C(N)=O)NC(=O)[C@H](CCC(=O)O)NC1=O,2.02
6,COc1ccc(N2CCN(Cc3nc4c(c(=O)n(C)c(=O)n4C)n3Cc3cccc(C)c3)CC2)cc1,-52.3
7,N#CC(=C=[N-])c1nc2ccccc2nc1-[n+]1ccccc1,-2.11
8,CC(C)(C)Nc1nc(NN)nc(NC(C)(C)C)n1,11.8
9,CN(C)c1cc(-c2ccc(Br)cc2)oc(=O)c1Cl,15.5
10,CCCCn1cnc2sc3c(c2c1=N)CCCC3,-52.1
11,CCOC(=O)c1c(C)n(C)c2ccc(OCC(N)=O)cc12,7.9
12,CCOC(=O)c1ccccc1NC(=O)COC(=O)CN1C(=O)C2CC=CCC2C1=O (centres unmarked),-2.8
13,OCC1(Cc2ccccc2)CCN(Cc2ccc(C(F)(F)F)cc2)CC1,-72.9
14,Cc1cccc(C)c1OP(N)(=O)Oc1c(C)cccc1C,11
15,Cc1ccc(-c2noc(CSc3nnc(-c4ccncc4)n3-c3ccc(F)cc3)n2)cc1,-10.3
16,COc1cccc(N=Nc2c(N)[nH]n3c(=O)c4c(nc23)CCCC4)c1,12.2
17,CCCN(C(=O)CSc1nc2ccccc2n1CC)C1CCS(=O)(=O)C1 (centres unmarked),2.29
18,O=S(=O)(c1cccc(-c2n[nH]c(=S)o2)c1)N1CCOCC1,14.9
19,COc1ccc(NC(=O)c2noc(C(C)C)c2[N+](=O)[O-])cc1,6.44
20,O=C(N/C(=C\c1ccc(Br)cc1)C(=O)N1CCOCC1)c1ccco1,-41
21,CCn1ncc(CN2CCN(Cc3ccc(OC)c(C)c3C)C(CCO)C2)c1C (centres unmarked),-19.9
22,Cc1nn(C)c(C)c1NC(=O)c1cnn2c(C(F)F)cc(-c3ccccc3)nc12,40.4
23,COc1ccc(NC(=O)CN2CCN(c3ccccc3Cl)CC2)cc1,-61.4
24,Cc1ccc(C(C(=O)NC2CCCC2)N(Cc2ccc3c(c2)OCO3)C(=O)c2snc(C(N)=O)c2N)cc1 (centres unmarked),10.7
25,Cc1nn(C)c(C)c1CNC(=O)Nc1cccc(Cl)c1,6.93
26,Cc1cccc(-n2c(O)c(C=NC3CCS(=O)(=O)C3)c3ccccc3c2=O)c1C (centres unmarked),-54.1
27,COc1ccc(-c2cc3c(=O)n(CC(=O)NCCCN4CCC(Cc5ccccc5)CC4)ncn3n2)cc1,-72.4

row,Compound,"hERG current change (%, negative = inhibition) at 10uM [%]"
1,Cc1cccc(C(=O)NNC(=O)c2csc(N3CCOCC3)n2)c1C,-9.89
2,CCOC(=O)N1CCN(C(=O)Nc2ccc(Cl)cc2)CC1,-11.4
3,COC(=O)CSc1ccc2nnc(-c3ccc(F)cc3)n2n1,-43.7
4,COc1ccc2c(c1)CC/C(=C\C=C\c1ccccc1OC)C2=O,8.8
5,O=C(C1CC1)N1CCC(c2nc(-c3ccc(S(=O)(=O)N4CCCC4)cc3)no2)CC1,-13
6,O=C(CCc1nnc2ccc(N3CCCC3)nn12)Nc1ccc(F)cc1F,8.27
7,COc1cc(OC)c(OC)cc1CN1CCN(Cc2ccc(SC)cc2)CC1.O=C(O)C(=O)O,-61.5
8,O=C(Nc1ccc(Cl)cc1)C1C2C=CC3(O2)C1C(=O)N(CCN1CCCCC1)C3C(=O)NC1CCCCC1 (centres unmarked),-44.1
9,O=C(/C=C/c1ccccc1)NC(=S)Nc1ccc(CN2CCOCC2)cc1,-18.9
10,CCOC(=O)c1ccc(CNC(=O)c2cc(COc3ccccc3SC)on2)o1,1.07
11,CCCN1CCC(=O)N([C@H](CO)Cc2ccccc2)CC1,0.476
12,COc1ccccc1NS(=O)(=O)c1ccc(C)c(NC(=O)C2CCCO2)c1 (centres unmarked),4.4
13,O=C(CNc1cccc(S(=O)(=O)N2CCCCCC2)c1)Nc1cccc([N+](=O)[O-])c1,-71.9
14,CCOC(=O)c1cc2c(=O)n3ccccc3nc2n(C(C)C)c1=NC(=O)c1ccco1,-56.8
15,CNC(=O)/C=C/c1cccc(C(F)(F)F)c1,4.99
16,O=C(CSc1nc2cc(Cl)c(Cl)cc2[nH]1)c1ccc2c(c1)OCO2,7.8
17,COc1ccc2c(c1)c(=O)c(C(=O)c1ccccc1)cn2Cc1ccccc1,-71.8
18,Cc1ccc(-c2cc(C(=O)Nc3cc(C)on3)c3ccccc3n2)cc1,4.13
19,Cc1cccc(C)c1OCC(O)CN1CCc2ccccc2C1.Cl (centres unmarked),-64.2
20,O=C(Cc1ccc(F)cc1)NCCS(=O)(=O)N1CCN(c2ccccc2)CC1,5.42
21,COCCn1c(SCC(=O)N2CCCCC2)nc2ccccc2c1=O,-49.3
22,C=CCN(C(=O)CNC(=O)c1ccco1)C(C(=O)NC1CCCCC1)c1ccccc1 (centres unmarked),1.1
23,CCc1ccc(-c2cc(C)no2)cc1S(=O)(=O)N1CCN(c2ccc(C(C)=O)cc2)CC1,-4.32
24,CC(=O)NCCn1c(SCC(=O)OCc2ccccc2)nc2ccccc2c1=O,-60.2
25,CCOC(=O)CN(C(=O)CNC(=O)c1ccco1)C(C(=O)NC1CCCCC1)c1cccnc1 (centres unmarked),12.2
26,CCOC(=O)C1CCN(C(=O)C2CCCN(S(=O)(=O)c3ccc(OC)c(Cl)c3)C2)CC1 (centres unmarked),-67.2
27,Cc1ccc(Nc2nc(N)nc(CSc3nnnn3-c3ccccc3)n2)cc1,4.49

row,Compound,"hERG current change (%, negative = inhibition) at 10uM [%]"
1,Cc1cc(C)n(CCC(=O)Nc2cccc(F)c2)n1,5.83
2,Br.C=CCn1c(=N)n(CC(=O)OCC)c2ccccc21,5.36
3,CCn1nc(C)c(CN2CCc3c([nH]c4ccccc34)C2C(C)(C)C)c1C (centres unmarked),-3.17
4,Cc1ccc(NC(=O)CS(=O)(=O)c2c[nH]c3ccccc23)c(C)c1,11.9
5,Cn1c(=O)c2c(nc(CN3CCc4ccccc4C3)n2Cc2ccccc2)n(C)c1=O,-17.5
6,CC(C)c1cc(NCCCN2CCOCC2)n2c(nc3ccccc32)c1C#N,-79.9
7,COCCNc1c2c(c(C#N)c3nc4ccccc4n13)CCCC2,-44.1
8,CCOc1ccc(C(=O)Nc2ncn[nH]2)cc1,19.1
9,CN(C)c1ccc(/C=N/N(Cc2ccccc2)c2ccccc2)cc1,3.54
10,CCOc1ccccc1N(C(=O)c1snc(C(N)=O)c1N)C(C(=O)NC1CCCC1)c1ccco1 (centres unmarked),-55
11,CCCc1cc(Nc2ccccc2)n2ncnc2n1,2.69
12,CC(C)(C)C(=O)N1CCN(c2ncccc2C(F)(F)F)CC1,1.88
13,COc1cc(-c2nnc(SC/C=C/c3ccccc3)n2N)cc(OC)c1OC,-3.66
14,O=C(NCC1CC1)Nc1ccccc1F,18.8
15,CC(=O)c1cccc(CN2CCC(n3nccc3NC(=O)c3ccc4c(c3)OCO4)CC2)c1,-7.62
16,Cc1ccc(S(=O)(=O)Nc2ccc(S(=O)(=O)Nc3cc(C)nc(C)n3)cc2)cc1,23.3
17,O=c1[nH]c(CN2CCN(CCO)CC2)nc2ccccc12,21.5
18,CCOC(=O)c1ccc(S(=O)(=O)NNC(=O)COc2cccc(C)c2)cc1,34.6
19,Cc1ccc(NC(=O)CSc2ccc(-c3ccco3)nn2)c(C)c1,-24.4
20,Cc1ccc(NC(=O)c2cnn(-c3ccccc3)c2NC(=O)c2ccco2)cc1,2.02
21,CCOc1ccc(N2CC(C(=O)N3CCCCC3)CC2=O)cc1 (centres unmarked),18.6
22,NC(=O)C1CCCN(Cc2ccc(Cl)cc2)C1 (centres unmarked),0.421
23,Cc1ccn2c(=O)c(NC(=O)COc3ccccc3)c(C)nc2c1,-56.9
24,C=CCn1c(SCC(=O)CC(=O)OCC)nc2cc(C(=O)N3CCC(C(N)=O)CC3)ccc2c1=O,13.7
25,OC(C#CCN1CCCC1)c1ccccc1 (centres unmarked),-2.28
26,N#C/C(C(=O)N1CCOCC1)=C1\Nc2ccccc2S1,2.1
